Screens deposited in PubChem BioAssay by Center for Chemical Genomics, University of Michigan.
Shown is part of a subset that was picked to be rich in hits.
Dicer inh: inhibitors of Dicer pre-microRNA processing, primary screen, biochemical, cat-ELCCA, chemiluminescence; z-score at 25 µM; cat-ELCCA pre-miR-21 Dicer processing; stronger effect = higher value; Endoribonuclease Dicer (Homo sapiens), Q9UPY3; hit rate 6% among 47,000; in the data active = z-score above about 3, passing the limit was not always enough;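 note: plate controls were vehicle for no effect and no enzyme for full effect; higher signal means more uncleaved substrate so more Dicer inhibition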
Target sequence (Q9UPY3 whole entry, looked up): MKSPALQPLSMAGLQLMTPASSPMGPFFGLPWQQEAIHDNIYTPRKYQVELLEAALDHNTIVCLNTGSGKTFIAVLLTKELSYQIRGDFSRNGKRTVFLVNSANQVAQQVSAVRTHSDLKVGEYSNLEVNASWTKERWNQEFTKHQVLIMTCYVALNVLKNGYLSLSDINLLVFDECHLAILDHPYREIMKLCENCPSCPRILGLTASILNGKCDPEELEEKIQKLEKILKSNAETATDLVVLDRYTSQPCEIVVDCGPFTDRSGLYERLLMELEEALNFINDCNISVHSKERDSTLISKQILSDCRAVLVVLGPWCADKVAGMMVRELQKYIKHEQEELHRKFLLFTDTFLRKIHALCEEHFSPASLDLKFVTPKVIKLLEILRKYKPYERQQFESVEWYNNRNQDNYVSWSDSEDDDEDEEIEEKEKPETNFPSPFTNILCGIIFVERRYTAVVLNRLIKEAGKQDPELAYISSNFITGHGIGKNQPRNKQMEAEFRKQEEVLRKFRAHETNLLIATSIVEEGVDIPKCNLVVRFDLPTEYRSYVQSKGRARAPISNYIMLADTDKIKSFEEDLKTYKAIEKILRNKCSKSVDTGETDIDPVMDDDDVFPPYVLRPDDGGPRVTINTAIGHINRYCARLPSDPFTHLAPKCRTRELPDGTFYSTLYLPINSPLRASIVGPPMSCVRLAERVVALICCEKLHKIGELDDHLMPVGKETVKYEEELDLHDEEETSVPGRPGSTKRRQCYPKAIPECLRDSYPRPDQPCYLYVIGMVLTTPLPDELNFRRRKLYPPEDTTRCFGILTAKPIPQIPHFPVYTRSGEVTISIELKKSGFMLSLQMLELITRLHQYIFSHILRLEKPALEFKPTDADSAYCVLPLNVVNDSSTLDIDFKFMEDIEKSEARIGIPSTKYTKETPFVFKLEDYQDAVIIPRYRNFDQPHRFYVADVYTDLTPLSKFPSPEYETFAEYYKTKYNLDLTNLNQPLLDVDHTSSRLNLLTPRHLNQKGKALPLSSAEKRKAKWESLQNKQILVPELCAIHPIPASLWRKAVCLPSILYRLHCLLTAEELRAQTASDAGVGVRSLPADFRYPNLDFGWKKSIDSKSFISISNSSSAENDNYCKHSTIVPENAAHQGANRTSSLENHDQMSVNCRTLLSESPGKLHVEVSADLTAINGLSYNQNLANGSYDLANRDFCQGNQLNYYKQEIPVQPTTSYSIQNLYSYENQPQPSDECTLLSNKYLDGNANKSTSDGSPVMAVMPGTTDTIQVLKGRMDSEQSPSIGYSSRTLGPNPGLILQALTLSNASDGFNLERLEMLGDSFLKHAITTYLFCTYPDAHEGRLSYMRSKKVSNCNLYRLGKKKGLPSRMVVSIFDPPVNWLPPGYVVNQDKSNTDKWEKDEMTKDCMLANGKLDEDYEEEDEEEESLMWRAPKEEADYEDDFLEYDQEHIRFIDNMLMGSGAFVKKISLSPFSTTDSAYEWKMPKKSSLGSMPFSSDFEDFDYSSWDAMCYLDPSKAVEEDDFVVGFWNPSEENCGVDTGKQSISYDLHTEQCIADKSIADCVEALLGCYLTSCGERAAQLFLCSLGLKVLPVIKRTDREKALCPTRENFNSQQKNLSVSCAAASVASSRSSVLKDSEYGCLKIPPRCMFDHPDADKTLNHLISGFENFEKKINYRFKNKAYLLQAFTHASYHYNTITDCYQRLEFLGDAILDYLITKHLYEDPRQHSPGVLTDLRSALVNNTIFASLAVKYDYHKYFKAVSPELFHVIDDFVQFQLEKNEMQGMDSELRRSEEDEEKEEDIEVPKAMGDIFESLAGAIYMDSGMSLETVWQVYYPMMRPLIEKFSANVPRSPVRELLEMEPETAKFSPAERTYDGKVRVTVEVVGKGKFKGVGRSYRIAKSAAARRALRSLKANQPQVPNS
Numbers without * were called inactive.

SMILES	Dicer inh
Cc1onc(-c2c(Cl)cccc2Cl)c1C(=O)Oc1cccc2cccnc12	1.1
O=c1[nH][nH]c(=S)n1-c1ccc(Cl)c(Cl)c1	0.41
Cc1cc(Br)cnc1N=CN(C)C	3*
CCCC(=O)N(c1ccc2oc(=O)sc2c1)S(=O)(=O)c1ccc(Cl)cc1	2.1
N#Cc1cnn(S(=O)(=O)c2ccc(Cl)cc2)c1C1CC1	-0.57
Cn1c(=O)c2c(nc(Oc3ccc4ccccc4c3)n2Cc2c(Cl)cccc2Cl)n(C)c1=O	0.56
Cc1[nH]c(-c2ccccn2)nc(=S)c1Cl	-1.4
O=C(OCc1ccccn1)c1ccc(COc2ccc3ccccc3c2)o1	3*
CC(=O)Oc1ccc2c(=O)c(Oc3ccc(Cl)cc3)c(C(F)(F)F)oc2c1	-0.22
Cc1onc(-c2c(Cl)cccc2Cl)c1N	-1
COc1ccccc1C1Nc2cccc3cccc(c23)N1	2.2
CNCCCC1c2ccccc2C=Cc2ccccc21	1.2
COCc1cc(=O)[nH]c(/N=C(\N)Nc2ccc(Cl)c(Cl)c2)n1	-0.81
O=C(NC1=NCCS1)c1cc2ccccc2o1	3.6*
COc1ccc(CCNc2cc(C)nc(N)n2)cc1OC	-0.43
COC(=O)c1sc(N2C(=O)c3oc4ccc(C)cc4c(=O)c3C2c2ccc(SC)cc2)nc1C (centres undefined)	-0.57
CCOC(=O)c1c(C)oc2ccc(NS(=O)(=O)c3cc(OC)ccc3OC)cc12	-1.9
Brc1ccc(-n2nnnc2/C=C/N2CCOCC2)cc1	1.8
O=C(O)/C(=N/NC(=O)c1ccc(Cl)cc1)c1ccccc1	2.7
COC(=O)c1cccc2cccc(-c3cccc4cccc(C(=O)OC)c34)c12	-0.91
CC(C)CCSc1nc(N2CCCC2)c2c(c1C#N)CC(C)(C)OC2	3.1*
CN1CCN(c2nc3c(c(=O)n(C)c(=O)n3C)n2Cc2c(F)cccc2Cl)CC1	0.87
Nc1ccc(Oc2ccc3nc(-c4ccc(N)cc4)[nH]c3c2)cc1	0.25
COc1ccccc1NC(=S)Nc1ccccn1	8.9
c1ccc(Cn2c(NCc3cccs3)nc3ccccc32)cc1	3*
SMILES	Dicer inh
Cn1c(=O)c2c(nc(NCCc3ccc(O)cc3)n2C)n(C)c1=O	-1.2
Cc1cc(Cl)c(OC(=O)c2c(Cl)cccc2Cl)c(Cl)c1	-1.2
CN(C)c1ccc(C(=O)c2ccccc2C(=O)O)c(O)c1	3.2*
O=C1C2C(c3ccc(Cl)cc3)OC3(C(=O)c4ccccc4C3=O)C2C(=O)N1CCc1ccccc1 (centres undefined)	0.85
COc1ccc2c(c1)c(C(=O)CNc1nccs1)c(C)n2C	6.6
Nc1ccc2oc(-c3ccc(-c4nc5cc(N)ccc5o4)cc3)nc2c1	1.1
NC(CCCP(=O)(O)O)C(=O)O (centres undefined)	3.2*
COc1ccc(-c2c(C(F)(F)F)oc3cc(OC(=O)c4cccnc4)ccc3c2=O)cc1OC	0.44
CSC(N)=Nc1ccccc1	1.6
Cc1sc(-c2ccccc2)nc1-c1ccc(CC(C)C)cc1	-0.11
Cc1nn(-c2ccccc2)c(C)c1C(=O)Oc1ccc(Cl)cc1Cl	0.09
CC(N)C12CC3CC(CC(C3)C1)C2 (centres undefined)	-0.09
Cc1cc(Br)cnc1N=CNO	0.37
O=C(c1nn2c(c1Cl)NC(c1ccc(Cl)cc1)CC2C(F)(F)F)N1CCSCC1 (centres undefined)	0.58
Cc1cc(C(=O)Nc2ccc(N3CCOCC3)c(Cl)c2)c(C)o1	-0.37
COc1ccc(-c2noc(-c3cccc(OC)c3OC)n2)cc1	4.1*
CS(=O)(=O)N1CCN(CC(O)Cn2c3ccccc3c3ccccc32)CC1 (centres undefined)	1.4
CCn1cc(C(=O)O)c(=O)c2cc(F)c(N3CCNCC3)cc21	-0.24
COc1ccc(CN2CN=C(Nc3nc4ccccc4o3)NC2)cc1	0.58
O=[N+]([O-])c1ccsc1Oc1ccc(Cl)cc1Cl	4.2*
CN(Cc1ccccc1)S(=O)(=O)c1cn(C)cn1	-1.9
CN(C)c1scc(-c2ccccc2)c1C#N	15*
Cc1nc2sc3c(N4CCCCC4)ncnc3c2c2c1COC(C)(C)C2	0.81
Nc1ccc2nc(-c3ccccc3)[nH]c2c1	-3.4
Oc1ccc(N2Cc3ccccc3C2)cc1	-2.2
SMILES	Dicer inh
O=C1CSc2ccc(C(F)(F)F)cc2N1	-1
CC(C)N1C(=O)C(O)(CC(=O)c2ccccc2O)c2ccccc21 (centres undefined)	-0.29
COc1cccc(C2CC(c3ccc(C)cc3)Nc3nc(N)nn32)c1 (centres undefined)	0.24
Cc1cc(Cl)ccc1NC(c1ccccn1)c1ccc2cccnc2c1O (centres undefined)	9.1*
Cc1cccc(Oc2c(C(F)(F)F)oc3c(CN4CCCC4)c(O)ccc3c2=O)c1	0.41
O=C(Cn1nnc(CSc2ccc(Cl)cc2)n1)NNC(=S)Nc1ccccc1C(F)(F)F	0.8
CC1=N/C(=C\c2sc3ccccc3c2C)C(=O)O1	-0.7
Clc1ccc(-c2cc3ccccc3[nH]2)cc1	9.6
COc1ccc(S(=O)(=O)N2CCCN(S(=O)(=O)c3ccc(OC)cc3)CC2)cc1	-0.5
Cc1ccc(NS(=O)(=O)c2sc3ccc(Cl)cc3c2C)cc1	1.4
C=CCNC(=S)NNC(=O)c1sc2nnc(-c3ccccc3)c(-c3ccccc3)c2c1N	16
O=C(O)c1cc2ccc3ccccc3c2s1	4.1*
O=C(Oc1cccc2cccnc12)c1ccc2c(c1)-c1ccccc1C2=O	-0.05
Cc1cc(C)cc(Oc2c(C(F)(F)F)oc3cc(O)ccc3c2=O)c1	0.79
CCOC(=O)C1(C#N)C(c2ccc(OC)cc2)C(c2cccs2)=NN1c1ccc([N+](=O)[O-])cc1 (centres undefined)	-0.09
Cc1c(NC(=O)c2cc3ccccc3c(=O)s2)c(=O)n(-c2ccccc2)n1C	0.44
CSc1nsc(SCC(=O)Nc2ncc(Br)s2)n1	-0.26
FC(F)(F)c1ccc(CSc2ncc(C(F)(F)F)cc2C(F)(F)F)cc1	-1.1
COc1ccc(Cc2nnc(Nc3ccc(C)cc3)o2)cc1OC	1.6
COC(=O)c1scc(S(=O)(=O)Cc2cccs2)c1N/N=C(\C#N)S(=O)(=O)c1ccc(Cl)cc1	5.6*
COc1ccc(-c2cnc(NCc3ccc(Cl)cc3)n2C)cc1	-0.45
N#Cc1c(-c2cccs2)cc(-c2ccccc2)nc1OCC(=O)c1ccccc1	0.41
Cc1ccc(OCc2nc(C#N)c(N3CC(C)OC(C)C3)o2)cc1 (centres undefined)	-0.84
COc1ccc(-c2nc3n(n2)C(c2ccc(Cl)cc2)C2=C(CC(C)(C)CC2=O)N3)cc1 (centres undefined)	1.8
O=C(C1CC1)N1CCc2ccccc21	3.3*
SMILES	Dicer inh
CCn1c[n+](CC(O)COc2ccccc2C)c2ccccc21 (centres undefined)	-1.8
CC1=C(C(=O)OCC2CCCO2)C(c2coc3ccc(Cl)cc3c2=O)C2=C(CC(C)(C)CC2=O)N1 (centres undefined)	3.2*
CC1(C)Cc2c(sc(NC(=O)CN3C(=O)C4CC=C(Cl)CC4C3=O)c2C#N)CO1 (centres undefined)	4.8*
O=C1/C(=C\c2cccs2)N=C(c2ccccc2)N1Cc1ccc(Cl)cc1	-0.52
CCCC1c2ccsc2CCN1C(=S)Nc1ccc(Cl)cc1Cl (centres undefined)	-0.53
COC(=O)C1C2C=CC3(CN(Cc4ccccc4)C(=O)C13)O2 (centres undefined)	1.7
O=C(O)CCSC1CC(=O)N(c2ccc(OC(F)(F)F)cc2)C1=O (centres undefined)	1.5
Cc1ccc(-c2cc(-c3ccccc3)nc(N)c2C#N)o1	-0.65
COc1ccc(-c2nc(-c3ccc(Cl)cc3)no2)cc1	4.2*
COc1ccc(-c2cn3ccccc3n2)cc1	5.8*
Nc1ccc2oc(-c3cccc(Cl)c3)nc2c1	2.3
CCOC(=O)c1sc2c(c1O)c(=O)n(-c1ccccc1)c(=S)n2-c1ccccc1	-0.09
